According to ChEMBL document CHEMBL1157539, “Thousands of chemical starting points for antimalarial lead identification” (Nature, 2010):

test system: Plasmodium falciparum; assay: GSK_TCMDC: Inhibition of Plasmodium falciparum 3D7 in whole red blood cells, using parasite LDH activity as an index of growth. Test compounds present at 2uM; assay type: functional

SMILES | Inhibition [%]
CN(Cc1ccc(C#N)cc1)C1CCN(c2cc(NC(=O)c3cccc(F)c3)ccn2)CC1.O=C(O)C(F)(F)F | 83
Clc1cc(Nc2ccnc3ccc(Br)cc23)ccc1Oc1ccc(Cl)c2ccccc12 | 99
C=C(C)CSc1nc2c(c(=O)n1CCc1ccccc1)C1(CCCC1)Cc1ccccc1-2 | 100
CCCCCOc1ccc(C(=NC)N(CCCCC)CCCCC)c2ccccc12.I | 96
Cn1nc(-c2ccc(NC(=O)Nc3cc(C(F)(F)F)ccc3F)c(F)c2)c2cnc(NCCCn3ccnc3)nc21.O=C(O)C(F)(F)F | 100
CN1CCN(c2ccc(Nc3nccc(-c4c(-c5cccc(NC(=O)c6c(F)cccc6F)c5)nn5ccccc45)n3)cc2)CC1 | 98
CC(C)C1C(=O)N(S(C)(=O)=O)C2CCN(C(=O)c3ccc(CN4CCCCC4)c([N+](=O)[O-])c3)C12.Cl (centres undefined) | 100
Cl.c1ccc(Oc2ccc(Nc3ccnc4cc(-c5ccc(CN6CCNCC6)o5)ccc34)cc2)nc1 | 100
COc1ccccc1C1CCN(C2CCC(NC(=O)/C=C/c3cc(C(F)(F)F)cc(C(F)(F)F)c3)CC2)CC1 (centres undefined) | 92
Cl.Nc1c2c(nc3ccc(NC(=O)Cc4ccccc4)cc13)CCCC2 | 100
COc1cc(NC(=O)Nc2cc(C)nc3ccccc23)cc(OC)c1 | 100
CCCC1(NC[C@@H](O)[C@H](Cc2ccccc2)NC(=O)c2cc(NCC)cc(N3CCCCS3(=O)=O)c2)CCC1.Cl | 100
CC1CCCCN1CCCNc1nc(NCc2ccccc2)c2ccccc2n1 (centres undefined) | 95
O=C(Nc1ccc(Cl)c(Cl)c1)Nc1ccc(F)c([N+](=O)[O-])c1 | 100
CC(C)C1CCc2nc(N)nc(N)c2C1.Cl (centres undefined) | 95
CCCCCCN1CCC(NCc2ccc(OCCN3CCCC3)cc2)CC1.O=C(O)C(F)(F)F | 100
CC(=O)Nc1ccc(C#Cc2ccc(-c3c(C)[nH]c(C)c(Cl)c3=O)cc2)cc1 | 90
CN1CCN(CCCN(Cc2csc(-c3ccc(CNCc4ccccc4)cc3)n2)C(=O)Nc2cc(Cl)cc(Cl)c2)CC1.O=C(O)C(F)(F)F | 100
CC(C)CNC(=O)c1cncc(-c2cccc(CNC3Cc4ccccc4C3)c2)c1.O=C(O)C(F)(F)F | 100
CC(CN1CCN(C)CC1)C(=O)Nc1ccc(-c2ccc(-c3nc4ccccc4[nH]3)s2)cc1 (centres undefined) | 100

SMILES | Inhibition [%]
C=C[C@H]1CN(CCCCCCC)CC[C@H]1CCNc1ccnc2ccc(OC)cc12 | 95
Cc1cc(F)ccc1-c1nc(NCC(O)CNCCc2ccccc2)nc2c1ccc(=O)n2-c1c(F)cccc1F.O=C(O)C(F)(F)F (centres undefined) | 100
CC(=O)NCCNc1nccc(N2CCc3ncnc(Nc4ccc(OCc5ccccn5)c(Cl)c4)c3C2)n1 | 99
CCN(CC)CCN(Cc1ccc(-c2ccc(C(F)(F)F)cc2)nc1)C(=O)Cn1c(SCc2ccc(F)cc2)nc(=O)c2sccc21.O=C(O)C(O)C(O)C(=O)O | 96
O=C(Nc1ccc(OC2CCN(Cc3ccsc3)C2)c(Cl)c1)c1ccc2ncccc2c1.O=C(O)C(F)(F)F (centres undefined) | 88
Cc1nnsc1C(=O)Nc1cccc(-c2cccc(-c3nc4cccc(C)c4[nH]3)c2)c1 | 99
Cc1cc(C(=O)NCc2ccc(-c3c(C)noc3C)cc2)n(-c2ccc(Cl)cc2)n1 | 100
Cc1cccc2nc(-c3ccc(-c4cccc(CNCc5ccc(S(C)(=O)=O)cc5)c4)s3)[nH]c12.O=C(O)C(F)(F)F | 100
O=C(Cn1c(CCc2cccc(F)c2F)nc(=O)c2cccnc21)N(Cc1ccc(-c2ccc(C(F)(F)F)cc2)cc1)C1CCN(C2CCSCC2)CC1.O=C(O)C(O)C(O)C(=O)O | 100
CCCCCC(=O)N1CCOC(CCN2CCc3c(c4ccccc4n3C)C2)(c2ccc(Cl)c(Cl)c2)C1 (centres undefined) | 95
COC1(C)Oc2ccc3cccc([N+](=O)[O-])c3c2C1=O (centres undefined) | 98
O=C(Cc1ccc(NC(=O)c2ccc(O)c(-c3cccc([N+](=O)[O-])c3)c2)cc1)NCCN1CCCCC1 | 89
Cc1cc(O)c(CN(C)Cc2ccc(N(C)C)cc2)cc1C(C)C | 100
Oc1ccccc1N1CCN(c2ccc(-c3nc4ccccc4[nH]3)cn2)CC1 | 97
CS(=O)(=O)c1ccc(-c2cnc(N)c(-c3cccc(CO)c3)c2)cc1 | 98
COc1ccc(-c2ccc(NC(=O)c3ccc(Cl)cc3)cc2)cc1CN1CCC(O)CC1.O=C(O)C(F)(F)F | 89
O=C(Nc1ccc(Oc2cccnc2)cc1)C1CCN(Cc2cc(Cl)ccc2O)CC1 | 83
CNC(=O)c1ccccc1Nc1cc(Nc2cc(OC)ccn2)ncc1Cl.O=CO | 100
Nc1ccc(-c2ccc(NC(=O)Nc3ccccc3)cc2)cn1 | 91
